LASV entry inh = qHTS for Inhibitors of binding or entry into cells for Lassa Virus. AID 540256, 2011. 1.2% of 300,000 active. Lassa virus pseudotype entry inhibition, cell reporter. Potency, µM (highest dose often 37.9 µM), for the others: top-dose activity change, negative = inhibition, usual class: inhibitors; calls by dose curve; tested in HEK293 cells; also: potency is read from the fitted curve at half-maximal effect; nearly all actives have a fitted effect of over 50% in size
HCV inhibitor = qHTS Assay for Inhibitors of Hepatitis C Virus (HCV) | Huh7.5.1 HCVcc-Cre infection, luciferase reporter, 44 h | Potency, µM (series often up to 41.8 µM), for the others: at the highest dose activity change, negative = inhibition, actives largely listed as inhibitors | 3.4% of 340,000 active | AID 651820, 2012; active = well fitted inhibition curve with a large enough effect; inconclusive = small, poorly fitted or top-dose-only effect, or another doubt; inactive = no such curve, though single readings can be large or run the other way; also: potency is read from the fitted curve at half-maximal effect
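HCVcc-Cre virus at an moi near 0.5 was added right after compound to cells cultured 4 h from seeding (1,000 cells/well). Luciferase activity was determined 44 h later, 15 min after substrate addition at RT.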
MARV entry inh = qHTS for inhibitors of binding or entry into cells for Marburg Virus; Marburg virus pseudotyped entry inhibition, cell reporter; Potency, µM (top dose mostly 37.8 µM), for inactives: at the highest dose activity change, negative = inhibition, usual class: inhibitors; 1.8% of 300,000 active; calls by dose curve; tested in HEK293 cells; also: potency is read from the fitted curve at half-maximal effect
Vaccinia Venus = qHTS for Stage-Specific Inhibitors of Vaccinia Orthopoxvirus: Venus Reporter Primary qHTS; Vaccinia virus Venus reporter expression, fluorescence; Potency, µM (titrated, usually from 36.5 µM), for inactives: at the highest dose activity change, negative = inhibition, most hits filed as inhibitors; 0.46% of 330,000 active; AID 720580, 2013; calls by dose curve; tested in A549 cells; also: potency is read from the fitted curve at half-maximal effect; nearly all actives have a fitted effect of over 30% in size
VACV mCherry inh = qHTS for Stage-Specific Inhibitors of Vaccinia Orthopoxvirus: mCherry Reporter Primary qHTS | Potency, µM (highest dose often 36.5 µM), for the others: top-dose activity change, negative = inhibition, most hits filed as inhibitors | 0.63% of 310,000 active | Vaccinia virus mCherry reporter infection, fluorescence; calls by dose curve; tested in A549 cells; also: potency is read from the fitted curve at half-maximal effect; nearly all actives have a fitted effect of over 35% in size
HCMV inh = qHTS Assay for inhibitors of the human cytomegalovirus (HCMV); 4.5% of 410,000 active; HFF cells, HCMV-luciferase reporter, 72 h; active compounds read low; activity change, negative = inhibition, % at 57.5 µM; in the data active = activity change below about -60%; inconclusive = no clear call, values can overlap the other calls; inactive = above about -39%
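Inhibition of viral replication was scored as loss of reporter luminescence in HFFs infected with HCMV-luciferase (MOI 1 PFU/cell) for 72 h; compounds tested at 2 doses, normalized to buffer and Salinomycin controls.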
* hit, by the source's call; i = inactive; ? = inconclusive; / = no result shown; + = active, no number; [ ] = another dose, or the depositor's remark. Most compounds without a hit are left out; they make up all but 7.8% or so of the library. % is scaled to controls: 0 for no effect and ±100 for the full control effect.

SMILES	LASV entry inh	HCV inhibitor	MARV entry inh	Vaccinia Venus	VACV mCherry inh	HCMV inh
CC(N)=Nc1ccc([N+](=O)[O-])cc1	3%	11%	19%	-11%	-10%	-5
O=C(NC1CCCCC1)c1nnc2n1CCN(Cc1cccc(C(F)(F)F)c1)C2	/	/	/	/	/	21
CCOC(=O)N[C@](Nc1sc2c(c1C(N)=O)CCCC2)(C(=O)OCC)C(F)(F)F	/	/	-5%	/	/	/
COc1ccc2c(c1)c1c(c(=O)n(-c3ccc(F)c(Cl)c3)c(=O)n1Cc1cccc(C)c1)n2C	28%[46.1 µM]	/	/	-5%	-12%	12
N#CCSc1nnc(-c2ccc3c(c2)OCO3)o1	21%	18%	?	?	11µM*	-35
CS(=O)(=O)N1CCc2cc(C(=O)Nc3ccc(Cl)c(C(F)(F)F)c3)ccc21	?	/	?	-15%	-24%	-71*
Cc1cccc(C)c1NC(=O)C1(C)CSCC(=O)N1C1CCN(Cc2ccccc2)CC1 (centres undefined)	/	/	/	-2%	-19%	-68*
O=C1c2ccccc2C(=O)N1OS(=O)(=O)c1ccc(F)cc1	/	2%	/	/	/	-7
CS(=O)(=O)N1CCc2cc(-c3csc(NC(=O)Cc4ccccc4)n3)ccc21	?	?	7.3µM*	?	?	-98*
CCOC(=O)N[C@H](O)C(=O)c1cccs1	/	/	-9%	/	/	/
O=C(Nc1cccc(F)c1)C1CCN(S(=O)(=O)c2ccc3[nH]c4c(c3c2)CCCCC4)CC1	?	/	/	?	-24%	+
COc1ccc(/C=C/c2nccc3ccccc23)cc1OC	/	/	/	-15%	-22%	/
Cc1ccc2occ(CC(=O)N(Cc3ccc(Cl)cc3)Cc3ccco3)c2c1	-6%[46.1 µM]	/	-4%[46.1 µM]	-13%	-8%	41
CCOC(=O)c1ccc(NC(=O)c2c(NCc3ccc(OC)c(OC)c3OC)sc3c2CCC(C)C3)cc1 (centres undefined)	11%[46.1 µM]	/	/	-12%	-1%	-1
Cc1ccc(C(=O)Nc2ccc(-c3csc(C)n3)cc2)cc1	?	?	-16%	-24%	-4%	?
Cc1nc(Nc2ccc(Cl)c(Cl)c2)sc1C(=O)Nc1ccccc1	?	8.9µM*	?	/	/	-89*
CN(C)C(=O)c1ccc(NC(=O)COc2cccc3c2OC(C)(C)C3)cc1	5%	?	-1%	-11%	-3%	-101*
O=C(NCCc1ccccc1)C1CCN(S(=O)(=O)c2ccccc2)CC1	-9%	9%	?	/	/	-104*
C[C@H](O)CON1C(=O)c2ccccc2C1=O	/	/	17%[14.2 µM]	/	/	/
CCc1ccc2c(COC(=O)c3n[nH]c4ccccc34)cc(=O)oc2c1	-21%	10µM*	?	?	-29%	94
Cc1ccc2ccc3cc(C(=O)N4CCN(c5ccccc5F)CC4)nc3c2[nH]1	-8%[46.1 µM]	/	/	-1%	-3%	5
O=C(COC(=O)c1ccc[nH]c1=O)Nc1ccc(N2CCCCC2)cc1	/	-25%	/	/	/	-75*
CCc1ccc(NC(=O)CSc2nc3ccccc3c(=O)n2CCCC(=O)N2CCCC2)cc1	26µM*	?	9.2µM*	/	/	-66*
CC(C)(C)c1ccc(C(=O)Nc2ccc(C(=O)OCc3cc(=O)n4ccsc4n3)cc2)cc1	-29%[46.1 µM]	/	/	-25%	?	13
COc1ccc(NC(=O)Nc2cccc(C(F)(F)F)c2)cn1	?	?	-26%[46.1 µM]	?	?	-63*
COC(=O)c1c(-c2cccs2)csc1NC(=O)c1cccnc1	8%	11µM*	22%	-17%	/	0
CC1CCCCN1S(=O)(=O)c1ccc(C(=O)Nc2nnc(-c3ccccc3Cl)o2)cc1 (centres undefined)	?	?	13µM*	-27%	?	?
Cc1ccc(-c2cn3c(n2)sc2cc(C(=O)NCCCN4CCCCC4)ccc23)cc1	8%[46.1 µM]	/	/	8.9µM*	11µM*	/

Bioassay records as filed in PubChem BioAssay.
